{
  "source": "PubChem BioAssay (NCATS)",
  "note": "Results filed as inconclusive are left out. Active and inactive are the calls of the source. Calls come from the whole dose curve; as a rule, active = well fitted inhibition curve with a large enough effect; inconclusive = small, poorly fitted or top-dose-only effect; inactive = flat fitted curve, though single readings scatter.",
  "data": [
    {"test_system": "CRL-7250", "assay": "Cytotoxic Profiling of Annotated Libraries Using Quantitative High-Throughput Screening (AID 1296008); note: nearly all actives have a fitted effect of over 60% in size; for max response: % is set by controls: 0 for no effect and ±100 for the full control effect", "details": "Five cell lines viability, CellTiter-Glo ATP luminescence, 48-72 h; max response: active compounds read low", "procedure,_shortened": "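Cells exposed to compounds for 48 or 72 hr at 37 degrees Celsius. Viability read as ATP-coupled luminescence with CellTiter-Glo after 10 min at room temperature.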", "values": [
      {"compound": "CCNC(=O)CCC/C=C\\C[C@@H]1[C@@H](/C=C/C(O)CCc2ccccc2)[C@@H](O)C[C@@H]1O", "note": "(stereo not given in full)", "outcome": "inactive"},
      {"compound": "CCC(C)(O)C(O)C(=O)OCc1ccc(O[C@@H]2O[C@H](CO)[C@@H](O)[C@H](O)[C@H]2O)cc1", "note": "(stereo not given in full)", "max response": "-2.71% (inactive)"},
      {"compound": "C[C@@H]1O[C@@H](OC[C@H]2O[C@@H](OCC3CCC4CC3C4(C)C)[C@H](O)[C@@H](O)[C@@H]2O)[C@H](O)[C@H](O)[C@H]1O", "note": "(stereo not given in full)", "max response": "-0.807% (inactive)"},
      {"compound": "O=C(O)CCc1cccc(O[C@@H]2O[C@H](CO)[C@@H](O)[C@H](O)[C@H]2O)c1O", "outcome": "inactive"},
      {"compound": "C=C1C(O[C@@H]2O[C@H](CO)[C@@H](O)[C@H](O)[C@@H]2O)CC2C(C)(C)C(O)CCC2(C)C1CC/C(C)=C\\CO", "note": "(stereo not given in full)", "max response": "-10.8% (inactive)"},
      {"compound": "C[C@H]1CC[C@@]2(OC1)O[C@H]1CC3C4CC=C5C[C@H](O)C[C@@H](O[C@@H]6O[C@@H](C)[C@H](O)[C@@H](O)[C@H]6O[C@@H]6O[C@@H](C)[C@H](O)[C@@H](O)[C@H]6O)[C@]5(C)C4CC[C@]3(C)[C@H]1[C@@H]2C", "note": "(stereo not given in full)", "max response": "-7.49% (inactive)"},
      {"compound": "CC(=O)O[C@@H]1[C@H](O[C@@H]2O[C@H](CO)[C@@H](O)[C@H](O)[C@H]2O)[C@@H](O[C@@H]2O[C@@H](C)[C@H](O)[C@@H](O[C@@H]3O[C@H](CO)[C@@H](O)[C@H](O)[C@H]3O)[C@H]2O)[C@H](OC(=O)C23CCC4(C)C(=CCC5C6(C)CC(O)C(O[C@@H]7O[C@H](C(=O)O)[C@@H](O)[C@H](O)[C@H]7O)C(C)(C(=O)O)C6CCC54C)C2CC(C)(C)CC3O)O[C@@H]1C", "note": "(stereo not given in full)", "max response": "-7.88% (inactive)"},
      {"compound": "CC(C)[C@H]1CCC(CO)=C[C@@H]1/C=C(\\CO)C(=O)O", "max response": "-1.21% (inactive)"},
      {"compound": "O=c1c2cccnc2n(-c2cccc([N+](=O)[O-])c2)c(=O)n1Cc1ccncc1", "outcome": "inactive"},
      {"compound": "C=C1C2(CCC(=O)OC2(C)C)CC(OC(=O)/C(C)=C/C)C2(C)C13OC14C(=O)OC(C)(C(=O)C12C(=O)OC4C)C3OC(C)=O", "note": "(stereo not given)", "outcome": "inactive"},
      {"compound": "C=C[C@H]1[C@H](O[C@@H]2O[C@H](CO[C@@H]3OC[C@](O)(CO)[C@H]3O)[C@@H](O)[C@H](O)[C@H]2O)OC=C2C(=O)OCC[C@H]21", "outcome": "inactive"},
      {"compound": "CC(C)=CC/C=C(/C)[C@H]1CC[C@]2(C)[C@@H]1[C@H](O)CC1[C@@]3(C)CC[C@H](O)C(C)(C)[C@@H]3[C@@H](O[C@@H]3O[C@H](CO)[C@@H](O)[C@H](O)[C@H]3O[C@@H]3O[C@@H](C)[C@H](O)[C@@H](O)[C@H]3O)C[C@]12C", "note": "(stereo not given in full)", "max response": "-7.49% (inactive)"},
      {"compound": "CC(C)(O)C1CC=C(C(=O)OCC2OC(Oc3c(O)cc(C(=O)O)cc3O)C(O)C(O)C2O)CC1", "note": "(stereo not given)", "max response": "-4.71% (inactive)"},
      {"compound": "C=C1CC2[C@]3(C)C(=C(O)C(=O)[C@@]2(C)[C@]2(C(=O)OC)C(=O)C(C)OC(=O)[C@@]12C)C(C)(C)C(=O)CC3O", "note": "(stereo not given in full)", "max response": "-4.87% (inactive)"},
      {"compound": "C=Cc1cc(O)cc2nc(-c3ccc(O)c(F)c3)oc12", "max response": "-4.59% (inactive)"},
      {"compound": "CC(=O)OC[C@]1(O)[C@H]2[C@H](OC(=O)CC(C)C)OC=C(CO[C@@H]3O[C@H](CO)[C@@H](O)[C@H](O)[C@H]3O)[C@H]2C[C@@H]1O", "outcome": "inactive"},
      {"compound": "CC(/C=C/C1(O)C(C)(C)CC(O)CC1(C)O)OC1OC(CO)C(O)C(O)C1O", "note": "(stereo not given)", "outcome": "inactive"},
      {"compound": "COc1ccc(/C=C/C(=O)O[C@@H]2[C@@H](O)[C@H](C)O[C@@H](OC3C4C=COC(O[C@@H]5O[C@H](CO)[C@@H](O)[C@H](O)[C@H]5O)C4C4(CO)OC34)[C@@H]2O)cc1OC", "note": "(stereo not given in full)", "max response": "0.628% (inactive)"},
      {"compound": "COC(=O)C1C(CC(C)=O)C=CC(O)C12Oc1cc(C)cc(O)c1C2=O", "note": "(stereo not given)", "max response": "-4.03% (inactive)"},
      {"compound": "CC(C)c1cc2c(c(O)c1O[C@@H]1O[C@H](CO)[C@@H](O)[C@H](O)[C@H]1O)CC1(O)CCC(O)C(C)(C)C1CC2", "note": "(stereo not given in full)", "outcome": "inactive"},
      {"compound": "COc1cc(C2c3cc(O)c(OC)cc3CC(CO)C2CO)ccc1O", "note": "(stereo not given)", "outcome": "inactive"},
      {"compound": "COC(=O)[C@@]1(C)CC[C@]2(C(=O)O[C@@H]3O[C@H](CO)[C@@H](O)[C@H](O)[C@H]3O)CC[C@]3(C)C(=CCC4[C@@]5(C)CC[C@H](O[C@@H]6O[C@H](C(=O)O)[C@@H](O)[C@H](O)[C@H]6O)C(C)(C)C5CC[C@]43C)[C@@H]2C1", "note": "(stereo not given in full)", "max response": "-18.2% (inactive)"},
      {"compound": "C/C(=C/CCC(CO)C1CCC2(C)C3CCC4C(C)(C)C(OC5OC(CO)C(O)C(O)C5O)CC(O)C45CC35CCC12C)COC1OC(CO)C(O)C(O)C1O", "note": "(stereo not given)", "outcome": "inactive"},
      {"compound": "N#CC1C(=O)Nc2scc(-c3ccc(-c4ccccc4O)cc3)c2C1=O", "note": "(stereo not given)", "max response": "-4.61% (inactive)"},
      {"compound": "Cc1c(N2C(=O)c3ccc(C(=O)O)cc3C2=O)c(=O)n(-c2ccccc2)n1C", "outcome": "inactive"},
      {"compound": "COC1=Cc2c(nc3n(c2=O)C(C)C(=O)NC3(O)C(C)C)OC=C1", "note": "(stereo not given)", "outcome": "inactive"},
      {"compound": "CC(C)C1=CC2=CCC3[C@](C)(CCC[C@@]3(C)C(=O)O)C2CC1=O", "note": "(stereo not given in full)", "outcome": "inactive"},
      {"compound": "CC(C)c1ccc(CC(=O)N2CCC[C@@H](c3cccc(OC(C)(C)C(=O)O)c3)C2)cc1", "max response": "-8.91% (inactive)"},
      {"compound": "CC(=O)O[C@H]1CC[C@@]2(CI)C(=CC[C@@H]3[C@@H]2CC[C@]2(C)[C@@H]([C@H](C)CCCC(C)C)CC[C@@H]32)C1", "max response": "-3.01% (inactive)"},
      {"compound": "C[C@@]12C[C@]3(O)O[C@H](O1)[C@]1(COC(=O)c4ccccc4)[C@H]3C[C@@]12O[C@@H]1O[C@H](COC(=O)c2ccccc2)[C@@H](O)[C@H](O)[C@H]1O", "max response": "-3.18% (inactive)"},
      {"compound": "C[C@@H]1O[C@@H](O[C@H]2[C@H](O[C@H]3[C@H](O[C@H]4CC[C@@]5(CO)C(CC[C@]6(C)C5CC=C5C7CC(C)(C)C[C@@H](O)[C@]7(C)CC[C@]56C)C4(C)C)O[C@H](C(=O)O)[C@@H](O)[C@@H]3O)OC[C@@H](O)[C@@H]2O)[C@H](O)[C@H](O)[C@H]1O", "note": "(stereo not given in full)", "outcome": "inactive"},
      {"compound": "CCC(C)(O)C(O)C(=O)OCc1ccc(O[C@@H]2O[C@H](CO)[C@@H](O)[C@H](O)[C@H]2O)c(OC)c1", "note": "(stereo not given in full)", "max response": "0.769% (inactive)"},
      {"compound": "C[C@@H](Nc1cc(NS(=O)(=O)N2CCC2)nc(SCc2cccc(F)c2F)n1)[C@@H](O)CO", "max response": "3.18% (inactive)"},
      {"compound": "COc1cc(/C=C/C(=O)OC(C)(C)C(OC2OC(CO)C(O)C(O)C2O)C(=O)OCc2ccc(OC3OC(CO)C(O)C(O)C3O)cc2)ccc1O", "note": "(stereo not given)", "max response": "-9.61% (inactive)"},
      {"compound": "COC(=O)[C@@]1(O)C=CC[C@@H]2[C@@]3(C)C[C@@H](c4ccoc4)OC(=O)[C@H]3CC[C@]21C", "outcome": "inactive"},
      {"compound": "COc1c(C)c(OCC=C(C)C)cc2c1C(=O)NC2=O", "max response": "-3.35% (inactive)"},
      {"compound": "C[C@@H]1O[C@@H](OC[C@H]2O[C@@H](OCCc3ccccc3)[C@H](O)[C@@H](O)[C@@H]2O)[C@H](O)[C@H](O)[C@H]1O", "max response": "-0.537% (inactive)"},
      {"compound": "FC(F)(F)c1cc(C(F)(F)F)c2ccc3nc(-c4nnco4)cn3c2n1", "outcome": "inactive"},
      {"compound": "O=C(/C=C/c1ccccc1)OCC1=CC[C@@H]2C(C(=O)O)=CO[C@@H](O[C@@H]3O[C@H](CO)[C@@H](O)[C@H](O)[C@H]3O)[C@H]12", "outcome": "inactive"},
      {"compound": "O=C(/C=C/c1ccc(O)cc1)OC[C@H]1O[C@@H](OC(=O)/C=C/c2ccccc2)[C@H](O)[C@@H](O)[C@@H]1O", "outcome": "inactive"}
    ]}
  ]
}
